Compounds with a hit are over-represented: about 13% of the library has one in this group of screens.
LASV entry inh: blocks Lassa virus binding to or entry into cells; Lassa virus pseudotype entry inhibition, cell reporter; Potency, µM (titrated, usually from 37.9 µM), inactives show at the top dose activity change, negative = inhibition, hits mostly inhibitors; actives 1.2% (n = 300,000); calls by dose curve; tested in HEK293 cells; note: potency is the fitted concentration of half-maximal effect; % is set by controls: 0 for no effect and ±100 for the full control effect; nearly all actives have a fitted effect of over 50% in size
Shiga inhibitor: inhibitors of Shiga toxin in Vero cells. actives 9.2% (n = 290,000). inhibition, % at 38.7 µM. AID 2315. Vero cells, Shiga toxin protein synthesis inhibition reporter; in the data active = inhibition mostly above about 28%, no sharp cut-off; inactive = mostly below about 43%; note: 0% is about no effect
Cycloheximide cs: affects cycloheximide protein synthesis inhibition readout, counter-screen; actives 12% (n = 300,000); cell reporter, cycloheximide protein synthesis inhibition counterscreen; max response, %; in the data active = max response mostly above about 13%, no sharp cut-off; inactive = mostly below about 14%; note: read at 38.3 µM for the half of the compounds with a filed dose; 0% is about no effect
MARV entry inh: blocks Marburg virus binding to or entry into cells | actives 1.8% (n = 300,000) | AID 540276 | Potency, µM (highest dose often 37.8 µM), without a hit: at the highest dose activity change, negative = inhibition, usual class: inhibitors | Marburg virus pseudotyped entry inhibition, cell reporter; calls by dose curve; tested in HEK293 cells; note: potency is the fitted concentration of half-maximal effect; % is set by controls: 0 for no effect and ±100 for the full control effect
FMDV inh: blocks foot and mouth disease virus | FMDV antiviral cell-based qHTS | Potency, µM (series often up to 57.9 µM), for inactives: at the top dose activity change, negative = inhibition, usual class: inhibitors | actives 1.2% (n = 410,000) | AID 1159524; calls by dose curve; tested in HEK293T cells; note: read-out not given here; potency is the fitted concentration of half-maximal effect; % is set by controls: 0 for no effect and ±100 for the full control effect; nearly all actives have a fitted effect of over 45% in size
HCV inh: HCV inhibition; actives 3.4% (n = 340,000); Potency, µM (top dose mostly 41.8 µM), for inactives: top-dose activity change, negative = inhibition, usual class: inhibitors; Huh7.5.1 HCVcc-Cre infection, luciferase reporter, 44 h; active = well fitted inhibition curve with a large enough effect; inconclusive = small, poorly fitted or top-dose-only effect, or another doubt; inactive = no such curve, though single readings can be large or run the other way; note: potency is the fitted concentration of half-maximal effect; % is set by controls: 0 for no effect and ±100 for the full control effect
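After 44 h co-culture of compound, cells and HCVcc-Cre (~0.5 moi), substrate is added for 15 min at room temperature and luciferase measured over 15 sec. Cells were seeded at 1,000/well and pre-cultured 4 h.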
Numbers without * were called inactive; u = inconclusive; x = not tested or not shown; [ ] = remark or other dose.

SMILES	LASV entry inh	Shiga inhibitor	Cycloheximide cs	MARV entry inh	FMDV inh	HCV inh
COc1ccc(-n2cc(CNCCN3CCOC3=O)c(-c3ccccc3Cl)n2)cc1	x	-4	-2	x	-3%	5%
O=C(Nc1ccc(CN2CCOCC2)cc1)c1cc2ccccn2n1	6.5µM*	38*	22*	u	-66%	2%
COc1ccc(N2CCN(c3ncnc4c3[nH]c3ccccc34)CC2)cc1	u	-16	-1	u	4µM*	5.6µM*
c1ccc(Cn2ncc3c(N4CCN(C(c5ccccc5)c5ccccc5)CC4)ncnc32)cc1	u	x	0	u	u	u
COc1ccc(S(=O)(=O)N2CCCC2C(=O)NCC(=O)Nc2cccc(Cl)c2C)cc1 (stereo not given)	3%	4	-2	-24%[46.1 µM]	-8%	-2%
C/C(N)=C(/C#N)C(=O)CSc1nc2cc(Cl)ccc2c(=O)n1Cc1ccco1	u	6	9	4%	-24%	14µM*
CN(Cc1ccccc1)C(=O)c1cccc(NC(=O)Cc2cccc([N+](=O)[O-])c2)c1	x	x	x	x	u	2.8µM*
CCCC(=O)N(c1ccc2oc(C)c(C(C)=O)c2c1)S(=O)(=O)c1ccc(C)c([N+](=O)[O-])c1	3%	1	-2	9%	u	-15%
Cc1cccc(/C(N)=N/OC(=O)c2ccoc2C)c1	u	68*	38*	u	2%	-2%
CCSc1cc(C)nc2c(-c3ccccc3)c(C)nn12	19%	-2	10	-18%	15%	u
COC(=O)c1c(-c2cccc(C)c2)csc1NC(=O)C1CCCO1 (stereo not given)	-2%	15	27*	u	-15%	-17%
COc1ccccc1CNc1ccc(C(=O)O)cc1	u	-8	-1	1%	14%	10%
O=C(CCl)N1N=C(c2ccco2)CC1c1cccs1 (stereo not given)	-27%	-6	1	u	u	u
CCc1ccc(NC(=O)Cc2c(C(=O)O)n(C)c3ccccc23)cc1	1%[46.1 µM]	-5	10	19%[46.1 µM]	1%	-6%
Cc1ccc(C)c(NC(=O)CN(C)S(=O)(=O)c2ccc3c(c2)CCC(=O)N3)c1	0%[46.1 µM]	x	x	0%[46.1 µM]	-9%	x
COc1cc(C(=O)NCC(c2cccs2)N2CCOCC2)cc(Br)c1OCc1ccccc1 (stereo not given)	x	x	x	x	-7%	10µM*
CC(C)CCn1cnc2c(sc3nc4c(cc32)CSC(C)(C)C4)c1=O	3%	43*	38*	-13%	-3%	25%
CC(=O)Nc1ccc(S(=O)(=O)N2CCN(C(C)CCc3ccccc3)CC2)cc1 (stereo not given)	16µM*	-26	-3	13µM*	-12%	-5%
COc1ccc(/C=C(\C#N)C(=O)NCc2ccccc2)cc1	12%[46.1 µM]	87*	34*	10%[46.1 µM]	19%	10%
O=C(c1ccccc1F)c1cn(Cc2ccccc2)c2ccccc12	-26%	3	-2	-6%	-28%	-11%
CCOc1ccc(CCNC(=O)c2cc3sc(Cl)cc3n2C)cc1OCC	3%	26	19	u	-16%	7.1µM*
COc1ccc2nc(-c3ccc(N)cc3)[nH]c2c1	u	10	13	u	u	6%
O=C(Cc1ccc(-n2c(=S)[nH]c3ccccc3c2=O)cc1)N1CCN(c2ccccc2)CC1	-1%	-3	-1	10%	u	10%
O=C(Nc1ccc(C(=O)c2ccccc2)cc1)c1ccccc1	u	148*	56*	u	18%	2.8µM*
COC(=O)c1ccc(C2C(C(C)=O)=C(C)Nc3ncnn32)cc1 (stereo not given)	x	-21	-2	x	-13%	7%
SMILES	LASV entry inh	Shiga inhibitor	Cycloheximide cs	MARV entry inh	FMDV inh	HCV inh
Cc1ccccc1-c1nc(-c2ccc(NC(=O)c3ccc(Br)o3)cc2)no1	-19%	57*	27*	0%	-6%	u
CCOC(=O)[C@@H]1[C@H]2COc3ccc(Br)cc3[C@H]2N2C(=O)N(c3ccc(Br)cc3)C(=O)[C@]12C	x	-4	-4	x	-17%	32µM*
Cc1nn(-c2ccc(Br)cc2)c(=O)c2ccccc12	u	125*	70*	u	9%	13%
CC(=O)Nc1ccc(C(=O)Nc2nc(-c3cccnc3)cs2)cc1	-8%	21	15*	-18%	-22%	-17%
CCOC(=O)c1cccc(NC(=O)Nc2ccc(OCC)cc2)c1	u	108*	39*	u	11%	u
Cn1c(N)c(C(=O)Nc2ccccc2)c(=O)[nH]c1=O	x	x	x	x	18%	25%
